Article PMC4552634, “A New Set of Chemical Starting Points with Plasmodium falciparum Transmission-Blocking Potential for Antimalarial Drug Discovery” (PLoS ONE, 2015)
In all, about 13,000 compounds went through this assay and about 3,200 (25%) showed an effect of 50% or more. This is one part of the list.

What follows are molecules tested on P. falciparum stage V gametocytes. Conditions: 48 h, 5 µM; inhibitor.
Parameters: BacTiter-Glo ATP luminescence viability of purified stage V gametocytes in 384-well plates, per cent inhibition versus DMSO

| Compound | % Inhibition [%] |
| --- | --- |
| OC(CNCCc1ccccc1)Cn1c2ccc(Cl)cc2c2cc(Cl)ccc21 (stereo not shown) [TCMDC-124135] | 17.2 |
| CC[C@H](NC(=O)c1c(CN2CCC(N3CCCCC3)CC2)c(-c2ccccc2)nc2cc(O)ccc12)c1ccccc1 [TCMDC-140381] | 13.93 |
| COc1ccc(N2CCN(CCCCNC(=O)c3ccc(NC(=O)c4cc(C(F)(F)F)cc(C(F)(F)F)c4)cc3)CC2)c(OC)c1 [TCMDC-138227] | 7.888 |
| N=c1sc2ccccc2n1CC(O)c1ccc(Cl)c(Cl)c1 (stereo not drawn) [TCMDC-124031] | 27.67 |
| Cc1cc(-c2ccc(NC(=O)c3coc4ccc(N5CC(C)N(C)C(C)C5)cc34)cc2C)cc(C)n1 (stereo not drawn) [TCMDC-141310] | -15.05 |
| Cc1ccc(Cl)cc1N1CCN(CCCNC(=O)C2CCN(c3nc4ccccc4[nH]3)CC2)CC1 [TCMDC-124405] | 57.08 |
| COc1ccc(Cn2cncc2CN(CCC(C)C)C(=O)c2ccc(Cl)nc2Cl)cc1 [TCMDC-132536] | 21.31 |
| CCOC(=O)c1ccc(N(CCCN(CCCN(c2ccc(C(=O)OCC)cc2)S(=O)(=O)c2ccc(C)cc2)CCc2ccc(O)cc2)S(=O)(=O)c2ccc(C)cc2)cc1 [TCMDC-137351] | 57.74 |
| C=CCn1c(Sc2ccc(C#N)c([N+](=O)[O-])c2)nnc1-c1ccc(Cl)cc1 [TCMDC-135600] | 77.78 |
| CN(c1ccc2c(c1)nc(Nc1cc(C(C)(C)C)on1)n2C)c1ccnc(Nc2ccc(CS(C)(=O)=O)cc2)n1 [TCMDC-141892] | -9.766 |
| Cc1cccc2nc(-c3cccc(-c4cccc(CNCc5cccc(N)c5)c4)c3)[nH]c12.O=C(O)C(F)(F)F [TCMDC-132928] | 56.62 |
| COc1cc2c(c(OC)c1[N+](=O)[O-])C=CC1(O2)N(C)c2ccc([N+](=O)[O-])cc2C1(C)C (stereo not drawn) [TCMDC-124133] | 52.65 |
| CC(C)N(CC(=O)c1ccc(O)c(C(=O)O)c1)Cc1ccccc1 [TCMDC-131774] | 0.6957 |
| CCCCCC(C)C(C)c1cc(O)c2c(c1)OC(C)(C)CC2=Cc1ccncc1 (stereo not shown) [TCMDC-131746] | -25.77 |
| O=C(NCCCN1CCCC1=O)NCc1ccccc1 [TCMDC-123844] | 3.062 |
| CCn1c(/C=C/c2cc(Br)ccc2O)nc2ccccc2c1=O [TCMDC-124092] | 7.095 |
| O=C(NC1CC1)c1cnc(N2CCC(COc3cccc(F)c3)CC2)c(Cl)c1 [TCMDC-134030] | 7.356 |
| O=C(NC1CCN(CCC(NC(=O)c2ccccc2)c2ccc(Cl)c(Cl)c2)CC1)c1ccc(Cl)cc1 (stereo not shown) [TCMDC-141712] | -1.186 |
| O=C(NCCN1CCCCC1)N1CCCN(c2ncnc3cc(-c4ccccc4)sc23)CC1 [TCMDC-134392] | 3.881 |
| CCCCOc1ccc(-c2nc3ccccc3[nH]2)cc1 [TCMDC-123930] | 57.83 |
| NCc1cccc(-c2ccccc2CNC2CCN(Cc3ccccc3)CC2)c1 [TCMDC-140467] | 102.5 |
| CCCOc1cccc(C(=O)N[C@@H](Cc2ccccc2)[C@H](O)CNCc2cccc(OC)c2)c1 [TCMDC-136707] | 12.44 |

| Compound | % Inhibition [%] |
| --- | --- |
| O=C(NCCCCN1CCC(c2ccc3c(c2OCC2CC2)CCCC3)CC1)c1ccc(NC(=O)c2ccc(Cl)cc2)cc1 [TCMDC-138584] | 71.88 |
| O=C(Nc1cccc(-c2cccc(-c3nc4ccc(C(F)(F)F)cc4[nH]3)c2)c1)c1ccncc1 [TCMDC-136963] | -4.28 |
| CNCC(C)(C)c1nc(-c2ccc(Cl)c(O)c2)c(-c2ccncc2)[nH]1 [TCMDC-140762] | -81.65 |
| Cc1cc(N2CCCC2)nc(Nc2ccc(NC(=O)c3ccco3)cc2)n1 [TCMDC-124965] | -16.57 |
| c1ccc(-c2nc(NC3CCCCC3)cc(C3CC3)n2)nc1 [TCMDC-125825] | 105.2 |
| O=C(NC1CC1)c1ccc(N2CCC(Cc3ccccc3)CC2)c([N+](=O)[O-])c1 [TCMDC-123724] | 45.67 |
| N#Cc1c(-c2ccccc2)cn2c1[nH]c(=O)c1ccccc12 [TCMDC-124997] | 14.43 |
| CC(C)c1ccc(NC(=O)c2ccc(C(=O)NC3CCN(CC4CCCCC4)CC3)cc2)cc1 [TCMDC-136750] | -11.44 |
| Cc1cc(-c2cnc(N)c(-c3ccc(N4CCN(C)CC4)nc3)c2)cc(C)c1O [TCMDC-133346] | -63.65 |
| COc1cccc2cc(C(=O)N[C@@H](CC(C)C)C(=O)N[C@H](C=NNC(=O)OC(C)(C)C)CC(C)C)oc12 [TCMDC-136062] | 12.96 |
| COc1cc(CNCCCNc2nc3ncccc3[nH]2)c2[nH]cc(Br)c2c1 [TCMDC-140259] | -28.64 |
| COc1ccc2nc(-c3cc(-c4ccc(NC(=O)CN5CCOCC5)cc4)cnc3N)[nH]c2c1 [TCMDC-135373] | 7.84 |
| COc1cc(NC(=O)c2ccc3c(=O)n(Cc4ccccc4)c(=S)[nH]c3c2)cc(OC)c1OC [TCMDC-123804] | 26.78 |
| COc1cc(OC)cc(C(=O)Nc2cccc(-c3cn4ccc(C)cc4n3)c2)c1 [TCMDC-124622] | 4 |
| O=C(CCc1cnc[nH]1)Nc1ccc(-c2cccc(-c3nc4ccccc4[nH]3)c2)cc1 [TCMDC-132150] | 3.081 |
| CCc1ccc(C(=O)NC(=O)c2ccccc2O)cc1 [TCMDC-123479] | 19.58 |
| O=c1cc(NCCCNCc2cc3ccc(Br)cc3s2)[nH]c2ccccc12 [TCMDC-140332] | -45.39 |
| COc1ccc(CNC2CCN(C)CC2)cc1-c1ccc(S(=O)(=O)NCCN2CCCC2)s1 [TCMDC-132259] | 103.7 |
| C=CCN1C(=O)C(C(C)=O)=C(O)C1c1ccccc1 (stereo not shown) [TCMDC-131675] | 0.4612 |
| Cc1cc(C)cc(OCC(O)CN(CCN2CCOCC2)C(=O)Nc2ccc(Br)cc2)c1 (stereo not drawn) [TCMDC-141491] | 2.41 |
| COc1cccc(CNC(=O)c2ccnc(-c3ccc(CNCCOc4ccccc4)cc3)c2)c1 [TCMDC-134501] | 1.442 |
| Cc1ccc([S+]([O-])Cc2ccc(Cl)cc2)cc1 (stereo not shown) [TCMDC-131393] | 8.887 |

| Compound | % Inhibition [%] |
| --- | --- |
| Cc1sc2ncnc(Sc3nc4ccccc4[nH]3)c2c1C [TCMDC-123835] | 57.62 |
| COc1cccc(C(=O)NC(NC(=S)Nc2ccc(OC)cc2[N+](=O)[O-])C(Cl)(Cl)Cl)c1 (stereo not shown) [TCMDC-124141] | 23.91 |
| COc1ccc(-c2nc(NC(=O)Cc3ccc(OC)c(OC)c3)sc2C)cc1 [TCMDC-123619] | 10.74 |
| CNC(=O)C1Cc2c([nH]c3c(C)cccc23)C2(N1)C(=O)Nc1ccc(OC(F)(F)F)cc12 (stereo not shown) [TCMDC-140663] | 46.7 |
| Cn1cccc1C(=O)C(=O)Nc1cccc(-c2ccc(-c3nc4ccc(C(F)(F)F)cc4[nH]3)cc2)c1 [TCMDC-136910] | 0.09328 |
| NS(=O)(=O)c1ccc(CNc2ccc3ncc(-c4ccc(OC(F)(F)F)cc4)n3n2)cc1 [TCMDC-136685] | 61.81 |
| Fc1ccc(Nc2ccnc3cc(-c4ccc(CN5CCOCC5)o4)ccc23)c(Cl)c1 [TCMDC-138450] | -9.806 |
| CC(=O)c1c[nH]c2ccc(/C=C/C(=O)NC3CCC(CCN4CCc5ccc(C#N)cc5CC4)CC3)cc12 (stereo not shown) [TCMDC-139781] | 8.041 |
| CS(=O)(=O)N1CC2(CCN(CCC(NC(=O)Nc3ccccc3)c3ccc(Cl)c(Cl)c3)CC2)c2ccccc21 (stereo not drawn) [TCMDC-141766] | 12.26 |
| CNCCNCc1ccc(-c2ccc(-c3nc4c(C)cccc4[nH]3)cc2)cc1 [TCMDC-132837] | 80.14 |
| CCN(CC)CC(O)CNc1c2ccc([N+](=O)[O-])cc2nc2cc(OC)c(OC)cc12.Cl (stereo not drawn) [TCMDC-138079] | 90.61 |
| COc1cc(NC(=O)N2CCOC(CCN3CCC4(CCc5ccccc54)CC3)(c3ccc(Cl)c(Cl)c3)C2)cc(OC)c1 (stereo not drawn) [TCMDC-135338] | -0.7672 |
| CC(=O)Nc1nc(C(=O)Nc2cccc(-c3cccc(-c4nc5c(C)cccc5[nH]4)c3)c2)cs1 [TCMDC-137130] | -6.466 |
| Cc1cccc2[nH]c(-c3ccc(-c4cccc(NC(=O)c5ccncc5)c4)cc3)nc12 [TCMDC-136958] | 22.27 |
| COc1ccc(CCN2CCC(NCc3cccc(N(C)C)c3)CC2)cc1 [TCMDC-124991] | -14.2 |
| COc1ccc(NC(=O)NC2CCN(CCCCCNC(=O)/C=C/c3ccc(Cl)c(Cl)c3)CC2)cc1 [TCMDC-135709] | -22.99 |
| Cn1c(Cc2ccccc2)nnc1Sc1ccc(C#N)c([N+](=O)[O-])c1 [TCMDC-135608] | 73.99 |
| COc1ccc2nccc([C@@H](O)CN3CCC(NCCc4c[nH]c5ccccc45)CC3)c2c1 [TCMDC-140938] | 7.162 |
| CC(C)CNCc1ccc(-c2cccc(CNC3CCN(Cc4ccccc4)CC3)c2)cc1 [TCMDC-140480] | 110 |
| O=C(Nc1ccc(Br)c(C(F)(F)F)c1)c1cccc([N+](=O)[O-])c1 [TCMDC-123520] | -21.49 |
